Compounds without any hit were thinned out: in the full panel of roughly 83,000, 20% have a hit.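 96-well plates, one dose, 48 hours. Percent growth reported; active if below 10.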 The source made the active and inactive calls.

The test system of the first test is NCI-H23 lung. As to the kind of experiment: NCI-60 one-dose screen, 48 h (100 = growth as untreated, 0 = no growth, -100 = all killed). The settings on record: 10 µM unless noted.
In the case of `C=C(C)[C@@H]1CC[C@]2(C(=O)NC3CCCCC3)CC[C@]3(C)[C@H](CC[C@@H]4[C@@]5(C)CCC(=O)C(C)(C)[C@@H]5CC[C@]43C)[C@@H]12`, the growth was 88.7% (inactive). On to `O=[N+]([O-])c1ccc(-c2cc(-c3ccc(Nc4nc(Nc5ccc(Cl)cc5)nc(Nc5ccc(Cl)cc5)n4)cc3)no2)cc1`, for which the growth was 84.1% (inactive). Same read-out and setting: the value for `Cc1c2c(c(C)c3c1oc1cc(O)ccc13)C(=O)N(CCN1CCCCC1)C2=O` was 94.6% (inactive).

For a further test, the system named is NCI-H226 lung. Described as above. As to conditions: 10 µM unless noted.
Take `COc1cc(Cn2ncc3ccc(NC(=O)c4cc5ccccc5oc4=N)cc32)cc(OC)c1OC`: the growth is 88.6% (inactive).

As to `N=C1C(c2nc(-c3ccc(Br)cc3)cs2)=C(O)CN1Cc1cccnc1`, the growth is 98.8% (inactive). With `COc1ccc(/C=C/c2c(C(=O)/C=C/c3cccs3)c(C)nc3ccccc23)cc1`, the growth is 76% (inactive). Same read-out and setting: the value for `N#C/C(=C\c1ccc(Br)cc1)n1nnc2cc(F)c(F)cc21` was 37.3% (inactive); that for `C[C@@H]1N=C(c2ccc3ccccc3n2)Nc2nc3ccccn3c2C1=O` was 94.4% (inactive); that for `CCCCc1ccc(Nc2ccc(Nc3ccc(CCCC)cc3S(=O)(=O)O)c3c2C(=O)c2ccccc2C3=O)c(S(=O)(=O)O)c1` was 79.7% (inactive). For `COc1ccc(OC)c2c1[nH]c(=O)c1c3ncccc3cn21`, the growth was 32.2% (inactive).

On to `COc1ccc(NC(=O)CSc2nc(C)c(C(C)=O)n2-c2ccc(Cl)cc2)cc1`, for which the growth is 86.6% (inactive). The same measure, in the same setting: the figure for `COc1cccc(-c2nn(-c3ccccc3)cc2-c2ccnc(NCCNC(=O)Nc3cccc(C(F)(F)F)c3)c2)c1` is 61% (inactive). Consider `O=C(NCCCNc1cc(-c2cn(-c3ccccc3)nc2-c2cccc(O)c2)ccn1)c1ccccc1`, for which the growth is 54.9% (inactive). Same read-out and setting: the value for `Cc1cc(NCc2cc(Nc3ccnc4cc(Cl)ccc34)ccc2F)nc(N2CCCC2)n1` was 65.8% (inactive).

Turning to `Oc1ccc(CN2CCC(N3CCOCC3)CC2)c2cccnc12`, the growth was 64.6% (inactive). `CCN(CC)c1nc(SCC(=O)Nc2nc3ccc(C)cc3s2)nc(-c2ccccc2)c1C#N`: the growth is 86.2% (inactive). With `Clc1cccc(Cl)c1C(Nc1nc2ccccc2s1)Nc1nc2ccccc2s1`, the growth is 89.9% (inactive).

Turning to `C[C@H]1[C@H]2[C@H]3CC[C@@H]4[C@@]5(C)C/C(=C/c6cccnc6)C(=O)C(C)(C)[C@@H]5CC[C@@]4(C)[C@]3(C)CC[C@]23CO[C@]1(C)[C@@H](C(=O)/C=C\c1cccnc1)C3`, the growth was -13.5% (active). As to `O=c1ccn2nc3ccccc3c2[nH]1`, the growth was 91.3% (inactive).

For `COc1ccccc1NC(=O)N/C(N)=N/c1nc2ccccc2s1`, the growth was 63.4% (inactive).

Turning to `COc1c(CCC[P+](c2ccccc2)(c2ccccc2)c2ccccc2)cc2c(c1OC)OCO2`, the growth is 27% (inactive). Regarding `COc1ccc(C(=O)Nn2c(NCC(=O)N3c4ccccc4Sc4ccccc43)nnc2-c2ccc(O)cc2)cc1`, the growth was 101% (inactive).

As for `COc1ccc(-c2nc3c(c(=O)n2C(C)=O)C(c2ccc(Cl)cc2)c2sc4c(Cl)cccc4c2O3)cc1` (stereo unspecified), the growth is 15.8% (inactive). In the case of `Cc1nc2c(c(N3CCCc4ccccc43)n1)CCC2`, the growth is 10.9% (inactive).

As for `CC1=C([Se]CC(OC(=O)CC[Se]c2ccccc2)C(=O)NCCCCCC(=O)OCc2ccccc2)C(=O)c2ccccc2C1=O` (stereo unspecified), the growth was 46% (inactive).

With `Cc1cc(NCCCCNc2ccnc3cc(Cl)ccc23)nc(Nc2ccc(C(=O)N3CCCC3)cc2)n1`, the growth is 108% (inactive). For `Cc1ccc(N(C(=O)CCc2c[nH]c3ccccc23)[C@H](C(=O)Nc2ccc(Cl)cc2)c2cccc([N+](=O)[O-])c2)cc1`, the growth is 74.9% (inactive). Same read-out and setting: the figure for `O=c1[nH]c2ccccc2n1C1CCN(CCOc2ccccc2)CC1` is 78.9% (inactive).

`c1ccc2c(c1)nc(CN1CCOCC1)n1cc(N3CCCC3)nc21`: the growth is 93.6% (inactive). Still for that read-out and setting: the figure for `CC/C=C1/C(=O)C=C[C@@H]1C/C=C\CCCC(=O)O` is 93.3% (inactive); for `COC(=O)[C@]12CC[C@@H](C)[C@H](C)[C@@H]1C1=CC[C@@H]3[C@@]4(C)C(C=O)=C[C@@](C)(COS(C)(=O)=O)C4[C@H](O)C[C@@]3(C)[C@]1(C)CC2` (stereo partly specified) it is -67.2% (active). Same read-out and setting: the figure for `CCCCCCCCn1ccc2cc(NC(=O)Cn3cc(CN4CCCC4)nn3)ccc21` is 95.5% (inactive).

Regarding `CCCCCCCOc1c(OC)cc(C2CC(=O)Nc3c2c(C)nn3-c2nc3ccccc3[nH]2)cc1OC` (stereo unspecified), the growth was -38.7% (active).

For `COc1cc(-c2nc(N3CCN(C)CC3)c3ccccc3n2)cc(OC)c1OC`, the growth is 66.2% (inactive). The same measure, in the same setting: the figure for `CCC(CO)Nc1nc2ccc(Cl)cc2c2ccccc12` (stereo unspecified) is 65.3% (inactive); for `NS(=O)(=O)c1ccc(-n2nc(C(=O)N/N=C\c3ccc(F)cc3)cc2-c2ccc(Cl)cc2)cc1` it is 82.7% (inactive). Same read-out and setting: the figure for `O=S(=O)(NCCCNc1cc(-c2c(-c3cccc(O)c3)nc3sccn23)ccn1)c1cccc(Cl)c1` is 61.5% (inactive). On to `CC(=O)n1c(-c2ccc(Cl)cc2)nc2c(c1=O)C(c1ccc(Cl)cc1)c1sc3c(Cl)cccc3c1O2` (stereo unspecified), for which the growth is 9.2% (active). As to `C=C(C)[C@@H]1CC[C@]2(C(=O)NC3CCCCC3)CC[C@]3(C)[C@H](CC[C@@H]4[C@@]5(C)CCC(=O)C(C)(C)[C@@H]5CC[C@]43C)[C@@H]12`, the growth is 74.6% (inactive).

`O=[N+]([O-])c1ccc(-c2cc(-c3ccc(Nc4nc(Nc5ccc(Cl)cc5)nc(Nc5ccc(Cl)cc5)n4)cc3)no2)cc1`: the growth is 109% (inactive). On the same count and under the same terms, the figure for `Cc1c2c(c(C)c3c1oc1cc(O)ccc13)C(=O)N(CCN1CCCCC1)C2=O` is 88.5% (inactive).

The values are drawn from PubChem BioAssay (NCI).
